Screens as filed in PubChem.
ST2 inh: IL1RL1 inhibition; Q01638; AlphaLISA ST2-Fc/biotin-IL-33 interaction, 1 h; inhibition, % for hits at 17 µM; hit rate 2.3% among 78,000; AID 1259354; in the data active = inhibition above about 30%
Target sequence (Q01638 whole entry, looked up): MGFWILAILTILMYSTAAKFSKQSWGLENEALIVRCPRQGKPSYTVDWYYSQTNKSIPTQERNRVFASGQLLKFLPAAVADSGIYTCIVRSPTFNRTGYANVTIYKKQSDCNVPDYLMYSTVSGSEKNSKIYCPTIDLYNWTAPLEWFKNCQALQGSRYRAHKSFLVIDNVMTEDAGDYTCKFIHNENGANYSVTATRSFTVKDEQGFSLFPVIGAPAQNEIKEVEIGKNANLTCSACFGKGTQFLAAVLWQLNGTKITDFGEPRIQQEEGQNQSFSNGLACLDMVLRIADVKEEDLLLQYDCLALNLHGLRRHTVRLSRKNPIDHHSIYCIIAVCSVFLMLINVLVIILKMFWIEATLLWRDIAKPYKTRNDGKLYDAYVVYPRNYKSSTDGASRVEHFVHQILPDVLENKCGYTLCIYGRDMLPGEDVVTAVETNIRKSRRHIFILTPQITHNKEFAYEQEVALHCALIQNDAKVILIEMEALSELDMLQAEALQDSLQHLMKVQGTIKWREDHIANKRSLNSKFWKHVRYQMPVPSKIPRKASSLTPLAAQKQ
* = called active by the depositor; i = inactive. Many of the other results were omitted from the sample, so hits are more common in it than they were.

SMILES | ST2 inh
COc1ccc(N=C2NC(=O)C(CO)(CO)S2)cc1 | i
Clc1cccc(NCc2cn3ccccc3n2)c1 | i
CCOC(=O)c1cnc2ccccc2c1Nc1cccc(C)c1 | i
c1cncc(-c2nc3c(c(NCCC45CCCN4CCC5)n2)CCNC3)c1 | i
COc1ccccc1NC(=O)c1ccccc1F | i
COC(=O)CSc1nc2c(c(=O)[nH]1)C(C)(C1CCCCC1)Cc1ccccc1-2 (stereo not drawn) | i
CCC(=O)N1CCc2cc(Br)cc(S(=O)(=O)N3CCCC3)c21 | i
Cc1cccc(Nc2c3c4c(cccc4n(C)c2=O)C(=O)c2ccccc2-3)c1 | i
CCCCc1cc(C[C@H]2CNCC[C@H]2CC(=O)NCc2ccc3c(c2)OCO3)no1 | i
Clc1ccccc1CN1CCc2c([nH]c3ccccc23)C1 | i
O=C(O)c1ccc2c(c1)C(=O)/C(=C\c1ccco1)C2=O | 71%*
CCN1C(=O)C2(C(C#N)=C(N)Oc3n[nH]c(-c4ccccc4)c32)c2ccccc21 (stereo not drawn) | i
CC1=CC(=O)CC2C1(C)CCC(C)C2(C)CC/C(C)=C/C(=O)O (stereo not drawn) | i
NC(=O)c1ccnc(-c2ccc(F)cc2Cl)c1 | i
Cc1ccc(NCC(O)Cn2c(C)c(C)c3ccccc32)cc1C (stereo not drawn) | i
O=C1c2ccccc2C(=O)N1CN(C(=O)c1ccccc1)c1ccc(F)cc1 | 77%*
CC(CO)CN(Cc1ccccc1)C(=O)c1cnn2ccccc12 (stereo not drawn) | i
CCOc1ccc(C(=O)Nc2ccc3nn(-c4ccc(OC)c(Cl)c4)nc3c2)cc1[N+](=O)[O-] | 40%*
Cc1c(Cl)c([N+](=O)[O-])nn1CCCC(=O)Nc1cccnc1Cl | i
COc1ccc(-c2nnc(Nc3nc4c(F)cccc4s3)o2)cc1 | i
CC1=NN(c2cccc(Cl)c2)C(=O)/C1=C\c1ccco1 | 44%*
COc1cccc(OCC(O)CN2CCOCC2)c1 (stereo not drawn) | i
Cc1cc(C)n(C(=O)CCC(=O)Nc2ccc(Cl)cc2Cl)n1 | i
COCC(=O)Nc1ncc(S(=O)(=O)c2ccc([N+](=O)[O-])cc2)s1 | 38%*
COc1ccc2oc(=Nc3cccc(C#N)c3)c(C(=O)NC(C)=O)cc2c1 | i
SMILES | ST2 inh
Cc1ccc(Nc2cc(C)nc(N3CCN(S(=O)(=O)c4c(C)cc(C)cc4C)CC3)n2)cc1 | i
O=C(CSc1nc2c(c(=O)n1-c1ccc(Cl)cc1)SCC2)N1CCCc2ccccc21 | i
COc1cccc(NC(=O)CSc2nnc(Cc3ccccc3)n2C)c1 | 40%*
COc1ccc(CN2CCCN(CC(=O)Nc3cccc(SC)c3)S2(=O)=O)cc1 | i
Cc1cc(=O)oc2c1c(-c1ccccc1)nn2-c1cccc(C(=O)O)c1 | i
O=[N+]([O-])c1cc(C(F)(F)F)ccc1N1CCc2ccccc21 | 68%*
O=C1CC(c2cccs2)CC2=C1C(c1cccc(F)c1)Nc1ccccc1N2 (stereo not drawn) | 30%*
COc1cccc(CN2CCCC3(CCN(Cc4cnn(C(C)C)c4)C3)C2)c1OC (stereo not drawn) | i
COc1cccc(-c2nc3cc(N=Cc4cccc(OC)c4O)ccc3o2)c1 | i
Nc1c(S(=O)(=O)O)cc(Nc2ccc(Nc3nc(Cl)nc(Nc4ccc(S(=O)(=O)O)cc4)n3)c(S(=O)(=O)O)c2)c2c1C(=O)c1ccccc1C2=O | 81%*
CCCc1ccc(OCC(O)CN2CCC(C)CC2)cc1 (stereo not drawn) | i
CCOC(=O)N1CCN(CC(C)c2ccccc2)CC1 (stereo not drawn) | i
CC1CN(S(=O)(=O)c2ccc(Cl)c(C(=O)Nc3ccccc3[N+](=O)[O-])c2)CC(C)O1 (stereo not drawn) | i
O=C(Nc1ccccn1)c1cccc(S(=O)(=O)N2CCCCC2)c1 | i
COc1ccc(C(=O)N2CCCCC2)cc1[N+](=O)[O-] | i
CCOC(=O)c1c(NC(=O)c2cc3ccccc3oc2=O)sc2c1CCN(CC)C2 | 33%*
COc1cc(/C=C/CN2CCCC(CNC(=O)c3ccco3)C2)ccc1O (stereo not drawn) | i
Cc1ccccc1CSCc1nc(C2CC2)n[nH]1 | i
COc1ccc(CC2=NS(=O)(=O)c3ccccc3N2)cc1OC | i
O=C(Cc1cccnc1)N1CCCC(Nc2ccc(F)c(F)c2)C1 (stereo not drawn) | i
COCCCNC(=O)c1cc(=O)[nH]c2ccc(S(=O)(=O)N3CCCC3)cc12 | i
COC(=O)[C@@H]1C[C@@H](NC(=O)CSC(C)C)CN1C | i
O=C1c2ccccc2C(=O)C1c1ccncc1 | 99%*
CCOc1ccc(C2C(C(=O)OC(C)C)=C(C)N=C3SCCC(=O)N32)cc1OC (stereo not drawn) | i
O=C(c1cccc([N+](=O)[O-])c1)N1N=C2CCCCCC2C1(O)C(F)(F)F (stereo not drawn) | i
CC(CN1CCCC1)CN(C)C(=O)c1ccc(NC(=O)C2CCC2)cc1 (stereo not drawn) | i
CC1(c2ccc(Cl)cc2)CC(C)(C)N(C(=O)CSC#N)c2ccccc21 (stereo not drawn) | i
CCOC(=O)C1=C(N)OC2=C(C(=O)CC(c3ccccc3)C2)C1c1ccc(C)cc1 (stereo not drawn) | i
CCCC(=O)N(c1ccc(C)c(C)c1)C1C=CS(=O)(=O)C1 (stereo not drawn) | i
